Reference: the antibiotic and cytotoxicity screens of Wong et al. (2023)
The whole screen tested about 39,000 compounds, of which about 3,300 (8.5%) were called active. Only a selection was taken, and actives are over-represented in it overall.

These compounds were tested on HepG2 (assay: cytotoxicity call (relative viability < 0.9)). Conditions: 10 µM.

SMILES | cytotoxicity call
O=C(C[C@H]1C[C@H]2c3cc(NC(=O)Nc4ccc(C(F)(F)F)cc4)ccc3O[C@H]2[C@@H](CO)O1)NCc1cc(F)ccc1F | inactive
C[C@H](CO)N1C[C@H](C)[C@H](CN(C)Cc2ccc(C(=O)Nc3ccccc3N)cc2)Oc2ccc(NC(=O)Nc3ccc(C(F)(F)F)cc3)cc2C1=O | active
Cn1c(=O)cc(N2CCC[C@@H](N)C2)n(Cc2ccccc2C#N)c1=O | inactive
C[C@@H]1CCCCO[C@@H](CN(C)C(=O)NC2CCCCC2)[C@H](C)CN([C@H](C)CO)C(=O)c2cc(NC(=O)NC3CCCCC3)ccc2O1 | inactive
COCCOC(=O)C1=C(C)NC(C)=C(C(=O)OCC=Cc2ccccc2)C1c1cccc([N+](=O)[O-])c1 (centres undefined) | active
COc1ccc(-c2coc3cc(O)ccc3c2=O)c(O)c1O | inactive
C[C@H]1CN([C@@H](C)CO)C(=O)Cc2cc(NC(=O)CCN3CCOCC3)ccc2O[C@H]1CN(C)Cc1ccc2c(c1)OCO2 | inactive
CCCNC(=O)N(C)C[C@H]1Oc2cc(C#Cc3ccccn3)ccc2S(=O)(=O)N([C@@H](C)CO)C[C@@H]1C | inactive
CO[C@H]1CN(C)C(=O)c2cc(NC(=O)NC3CCCCC3)ccc2OC[C@H](C)N(CCc2ccccc2)C[C@@H]1C | inactive
COC(=O)C1=C2CC[C@H](CO)NC(=O)N[C@H](Cc3ccccc3)C(=O)NCc3cn(nn3)C[C@@H](Cc3ccccc3)NC(=O)c3oc(c(C(=O)OC)c3C(=O)OC)CC[C@H](CO)NC(=O)N[C@H](Cc3ccccc3)C(=O)NCc3cn(nn3)C[C@@H](Cc3ccccc3)NC(=O)C(=C1C(=O)OC)O2 | inactive
Cc1noc(C)c1NC(=O)N(C)C[C@H]1OCCCC[C@H](C)Oc2ccc(NC(=O)C3CCCCC3)cc2C(=O)N([C@@H](C)CO)C[C@@H]1C | inactive
CSc1scc(-c2cc(Cl)cc(Cl)c2)c1C#N | inactive
O=C(O)c1cc(=O)cc[nH]1 | inactive
C[C@H](CO)N1C[C@H](C)[C@H](CN(C)C(=O)C2CCCCC2)OCCCC[C@H](C)Oc2ccc(NC(=O)Nc3ccc(C(F)(F)F)cc3)cc2C1=O | inactive
COc1ccc(S(=O)(=O)Nc2ccc3c(c2)CC(=O)N([C@@H](C)CO)C[C@H](C)[C@@H](CN(C)Cc2ccc(Oc4ccccc4)cc2)O3)cc1 | active
O[C@@H](CCl)CN1CC[N+]2(CC1)CC[N+]1(CCN(C[C@@H](O)CCl)CC1)CC2 | inactive
C[C@@H]1CCCCO[C@@H](CN(C)Cc2ccccc2)[C@H](C)CN([C@H](C)CO)C(=O)c2cc(NC(=O)C3CCCCC3)ccc2O1 | inactive
C[C@H](CO)N1C[C@H](C)[C@@H](CN(C)C(=O)Nc2ccc(C(F)(F)F)cc2)Oc2ccc(NC(=O)Cc3ccccc3)cc2C1=O | inactive
Cc1cc(C(=O)Nc2cccc3c2O[C@H](CN(C)Cc2ccccc2)[C@H](C)CN([C@@H](C)CO)C3=O)n(C)n1 | inactive
Cc1noc(C)c1S(=O)(=O)N(C)C[C@H]1Oc2c(NC(=O)C3CCCCC3)cccc2C(=O)N([C@H](C)CO)C[C@H]1C | inactive
c1cnc2c(SCc3nc4ccccc4s3)cccc2c1 | active
COc1ccc(CN(C)C[C@H]2OCCCC[C@@H](C)Oc3ccc(NC(=O)Nc4ccc(OC)cc4)cc3C(=O)N([C@H](C)CO)C[C@@H]2C)cc1 | inactive
O=C(C[C@H]1CC[C@@H]2[C@H](COC[C@H](O)CN2C(=O)c2cccnc2)O1)NCC1CC1 | inactive

SMILES | cytotoxicity call
C[C@@H]1CN([C@@H](C)CO)C(=O)c2cccc(NC(=O)Nc3ccc(F)cc3)c2O[C@H]1CN(C)Cc1ccc(C(=O)Nc2ccccc2N)cc1 | inactive
CCC(=O)C12CC3CC(CC(C3)C1)C2 | inactive
COc1ccc(S(=O)(=O)Nc2ccc3c(c2)C(=O)N([C@@H](C)CO)C[C@@H](C)[C@H](CN(C)C(=O)Nc2ccccc2)OCCCC[C@@H](C)O3)cc1 | inactive
Cc1ccc(S(=O)(=O)N(C)C[C@@H]2Oc3ncc(Br)cc3C(=O)N([C@H](C)CO)C[C@@H]2C)cc1 | inactive
O=c1c(-c2ccc(O)cc2)coc2c([C@H]3O[C@H](CO)[C@@H](O)[C@H](O)[C@H]3O)c(O)ccc12 | inactive
CCNc1nc(OCCO)nc(N(C)C)n1 | inactive
CC(C)NC(=O)N(C)C[C@@H]1Oc2c(NC(=O)Nc3ccc4c(c3)OCO4)cccc2C(=O)N([C@H](C)CO)C[C@H]1C | inactive
C[C@@H]1CN([C@H](C)CO)C(=O)Cc2cc(NC(=O)Nc3ccc(F)cc3)ccc2O[C@@H]1CN(C)Cc1ccc(Oc2ccccc2)cc1 | active
C[C@H]1CN([C@@H](C)CO)C(=O)c2cc(Br)cnc2O[C@@H]1CN(C)S(=O)(=O)c1ccccc1 | inactive
COc1cc2c(cc1OC)C1C(=O)c3c(O)cc4c(c3OC1CO2)C=CC(C)(C)O4 (stereo not drawn) [alpha-TOXICAROL (dl) ] | active
C[C@@H]1CN([C@@H](C)CO)C(=O)c2cc(NC(=O)C3CCCCC3)ccc2O[C@@H](C)CCCCO[C@@H]1CN(C)C(=O)Nc1ccc(C(F)(F)F)cc1 | inactive
C[C@@H]1CN([C@@H](C)CO)C(=O)c2cccc(NC(=O)Nc3ccc(C(F)(F)F)cc3)c2O[C@@H]1CN(C)S(=O)(=O)c1ccc(Cl)cc1 | inactive
COc1ccc(CN(C)C[C@H]2OCCCC[C@@H](C)Oc3ccc(NC(=O)Nc4ccc5c(c4)OCO5)cc3C(=O)N([C@@H](C)CO)C[C@@H]2C)cc1 | inactive
C[C@@H]1CN([C@H](C)CO)C(=O)c2cc(NC(=O)Cn3cnnn3)ccc2O[C@@H]1CN(C)CC1CC1 | inactive
CCOC(=O)CSc1nc(=O)cc(C)[nH]1 | inactive
COc1ccccc1CN1C(=O)c2ccccc2[C@](Cc2ccccc2I)(C(=O)NCCN2CCOCC2)[C@@H]1c1ccc(CO)cc1 | inactive
CCC1OC(=O)C(C)C(OC2CC(C)(OC)C(O)C(C)O2)C(C)C(OC2OC(C)CC(N(C)C)C2O)C(C)(O)CC(C)CN(C)C(C)C(O)C1(C)O (centres undefined) | inactive
COc1ccc([C@@H](NC(=O)C2CCN(CCOc3ccc(Cl)cc3Cl)CC2)c2ccco2)cc1 | inactive
C[C@H]1CN([C@@H](C)CO)S(=O)(=O)c2ccc(C3=CCCC3)cc2O[C@@H]1CN(C)C(=O)Cc1ccncc1 | inactive
COc1ccc(CN(C)C[C@@H]2OCCCC[C@H](C)Oc3ccc(NS(=O)(=O)c4ccccc4)cc3C(=O)N([C@H](C)CO)C[C@H]2C)cc1 | inactive
O=C(NCCCN1CCOCC1)[C@H]1[C@H](CO)[C@H]2Cn3c(cccc3=O)[C@@H]1N2C(=O)NC1CCCC1 | inactive
C[C@H](CO)N1C[C@H](C)[C@@H](CN(C)C(=O)Nc2cccc(Oc3ccccn3)c2)OCc2cnnn2CCCC1=O | inactive
CCOC(=O)c1ccc(N2NC(=O)/C(=C/c3ccc([N+](=O)[O-])o3)C2=O)cc1 | inactive

SMILES | cytotoxicity call
COC(=O)c1cc(S(=O)(=O)N2CCOCC2)cn1C | inactive
COc1ccc(NC(=O)N(C)C[C@@H]2OCCCC[C@@H](C)Oc3ccc(NS(=O)(=O)c4cccs4)cc3C(=O)N([C@@H](C)CO)C[C@H]2C)cc1 | inactive
Cc1noc(C)c1NC(=O)Nc1ccc2c(c1)CC(=O)N([C@H](C)CO)C[C@@H](C)[C@@H](CN(C)Cc1ccc(Cl)c(Cl)c1)O2 | inactive
COc1cccc(C#Cc2ccc3c(c2)O[C@@H](CN(C)C(C)=O)[C@@H](C)CN([C@@H](C)CO)S3(=O)=O)c1 | active
Cc1ccc(S(=O)(=O)N(C)C[C@@H]2OCCCC[C@H](C)Oc3ccc(NC(=O)NC4CCCCC4)cc3C(=O)N([C@H](C)CO)C[C@@H]2C)cc1 | inactive
Cn1cnc(CCNC(=O)C[C@H]2CC[C@@H]3[C@H](COC[C@@H](O)CN3C(=O)C3CC3)O2)c1 | inactive
C#CC1(O)CCC2C3CCC4=CCCCC4C3CCC21C (centres undefined) | active
C[C@@H]1CCCCO[C@H](CN(C)C(=O)Nc2ccc(F)cc2)[C@H](C)CN([C@@H](C)CO)C(=O)c2cc(NC(=O)c3ccccc3)ccc2O1 | inactive
C[C@@H]1CN([C@@H](C)CO)C(=O)c2cc(C#CCN(C)C)cnc2O[C@@H]1CN(C)C(=O)CN1CCOCC1 | inactive
COc1cccc(NC(=O)N[C@@H]2C=C[C@H](CC(=O)N3CCN(C)CC3)O[C@H]2CO)c1 | inactive
COc1ccccc1C(=O)Nc1ccc2c(c1)C(=O)N(C)[C@H]1CC[C@H](CC(=O)NCc3ccc(Cl)c(Cl)c3)O[C@@H]1CO2 | active
CC(=O)NCCOc1ccc(C(=O)O)cc1 | inactive
Cc1ccc(S(=O)(=O)Nc2ccc3c(c2)C(=O)N([C@@H](C)CO)C[C@@H](C)[C@H](CN(C)Cc2ccc(C(F)(F)F)cc2)OCCCC[C@H](C)O3)cc1 | active
Nc1nc(Nc2ccccc2)nc2c1ncn2[C@@H]1O[C@H](CO)[C@@H](O)[C@H]1O | inactive
C[C@H](CO)N1C[C@H](C)[C@H](CN(C)S(=O)(=O)c2cccc(F)c2)Oc2ncc(C#Cc3cccc(F)c3)cc2C1=O | inactive
O=C1O[C@@H](c2ccccc2)[C@@H](c2ccccc2)N2[C@@H](c3ccccc3OCCO)[C@]3(C(=O)Nc4ccc(C#CC5(O)CCCCCC5)cc43)[C@@H](C(=O)O)[C@H]12 | inactive
C[C@@H]1CN([C@@H](C)CO)C(=O)c2cc(NC(=O)NC3CCCCC3)ccc2O[C@@H](C)CCCCO[C@H]1CN(C)CC1CCCCC1 | active
C[C@@H]1CCCCO[C@H](CN(C)Cc2ccc(C(=O)O)cc2)[C@H](C)CN([C@@H](C)CO)C(=O)c2cc(NS(=O)(=O)c3ccc(Cl)cc3)ccc2O1 | inactive
COCCCNC(=O)[C@@]1(Cc2ccccc2I)c2ccccc2C(=O)N(Cc2ccccc2OC)[C@H]1c1ccc(CO)cc1 | inactive
C[C@@H]1CCCCO[C@H](CN(C)Cc2ccc(Cl)c(Cl)c2)[C@H](C)CN([C@@H](C)CO)C(=O)c2cc(NC(=O)NC3CCCCC3)ccc2O1 | inactive
COc1ccc([Si](C)(C)[C@H]2[C@H](CCn3cc(CCO)nn3)O[C@@]3(C(=O)N(C)c4ccccc43)[C@@H]2C)cc1 | inactive
CO[C@H]1O[C@H](CO)[C@@H](OC(=O)Nc2ccccc2-c2ccccc2)[C@H](OC(=O)Nc2ccc3c(c2)OCO3)[C@H]1OC(=O)Nc1ccc2c(c1)OCO2 | inactive
C[C@H](CO)N1C[C@H](C)[C@@H](CN(C)Cc2ccc(C(=O)Nc3ccccc3N)cc2)Oc2ccc(NC(=O)NC3CCCCC3)cc2CC1=O | inactive
